The panel holds about 83,000 compounds, 20% with a hit somewhere; the sample as a whole holds those more often.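 Values shown are percent growth following 48 h exposure of cells in 96-well plates to a single concentration of compound; below 10 was considered active.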 Calls of active or inactive are those of the source. *1 amine or outer side, *2 acyl side, *3 side chain or, on linkers, in order; H or OH if unused. Where a SMILES comes first, the peptide text is derived from it. Bridges are numbered along the chain shown (N, C = ends). Roman numbers before positions name the chains, in order. [ ]: non-standard residue; d: D form. Actinocin(1to9) = Cc1c2oc3c(C)ccc(C(=O)[*:2])c3nc-2c(C(=O)[*:1])c(N)c1=O; NMeV = CN[CH](C(=O)O)C(C)C; Sar = CNCC(=O)O
What was measured:
Test in all cases: NCI-60 one-dose screen, 48 h (100 = growth as untreated, 0 = no growth, -100 = all killed)
Conditions in all cases: 10 µM unless noted
SK-MEL-2 melanoma = tested on: SK-MEL-2 melanoma
EKVX NSCLC = tested on: EKVX NSCLC
SN12C renal = tested on: SN12C renal
UO-31 renal = tested on: UO-31 renal
TK-10 renal = tested on: TK-10 renal
ACHN renal = tested on: ACHN renal
CAKI-1 renal = tested on: CAKI-1 renal
CCRF-CEM leukemia = tested on: CCRF-CEM leukemia
MOLT-4 leukemia = tested on: MOLT-4 leukemia
A498 renal = tested on: A498 renal

Measured: growth

O=C1/C(=C\c2ccc([N+](=O)[O-])cc2)CS(=O)(=O)C/C1=C/c1ccc([N+](=O)[O-])cc1
active: SK-MEL-2 melanoma -35.9% | EKVX NSCLC -63.4% | SN12C renal -41.1% | UO-31 renal -95.4% | TK-10 renal -99% | ACHN renal -98.8% | CAKI-1 renal -92.3% | CCRF-CEM leukemia -31.6% | MOLT-4 leukemia -34.7%

O=C(OC12CC3CC(CC(C3)C1)C2)c1ccc(NCc2cc(O)ccc2O)cc1
active: SK-MEL-2 melanoma -19.9% | EKVX NSCLC -67.9% | SN12C renal -3.25% | UO-31 renal -100% | TK-10 renal -95.9% | ACHN renal -89.7% | CAKI-1 renal -92.5% | CCRF-CEM leukemia -23.7% | MOLT-4 leukemia -19.5%

N#CC(=C1SCS1)[N+](=O)[O-]
inactive: SK-MEL-2 melanoma 19.2% | EKVX NSCLC 63.7% | SN12C renal 28% | UO-31 renal 32.3% | ACHN renal 24.5% | A498 renal 59.3%
active: TK-10 renal 3.93% | CCRF-CEM leukemia 2.01% | MOLT-4 leukemia 3.81%

COc1ccc2nc3cc([N+](=O)[O-])ccc3c(NNc3ccccc3)c2c1
inactive: SK-MEL-2 melanoma 74.9% | EKVX NSCLC 83.1% | SN12C renal 92.4% | UO-31 renal 91.4% | TK-10 renal 60% | ACHN renal 68.7% | CAKI-1 renal 86.1% | CCRF-CEM leukemia 90.6% | MOLT-4 leukemia 128%

CCc1cccc(CC)c1N1C(=O)C=CC1=O
inactive: SK-MEL-2 melanoma 107% | EKVX NSCLC 113% | SN12C renal 129% | UO-31 renal 90.3% | TK-10 renal 104% | ACHN renal 102% | A498 renal 100% | CCRF-CEM leukemia 17%
active: MOLT-4 leukemia -10%

COc1c(C)c2c(c(O)c1C/C=C(\C)CCC(=O)O)C(=O)OC2
inactive: SK-MEL-2 melanoma 43.8% | EKVX NSCLC 48.2% | SN12C renal 34.4% | UO-31 renal 27.9% | TK-10 renal 42% | A498 renal 61.7% | CCRF-CEM leukemia 26.1% | MOLT-4 leukemia 25.9%
active: CAKI-1 renal 6.69%

CC(=O)N1CC(=O)NC1=S
inactive: SK-MEL-2 melanoma 105% | EKVX NSCLC 94% | SN12C renal 100% | UO-31 renal 86.1% | TK-10 renal 102% | ACHN renal 103% | CAKI-1 renal 93% | CCRF-CEM leukemia 105% | MOLT-4 leukemia 104%

O=S(=O)(O)c1cnccn1
inactive: SK-MEL-2 melanoma 102% | EKVX NSCLC 97.4% | SN12C renal 103% | UO-31 renal 93.4% | TK-10 renal 94% | ACHN renal 104% | CAKI-1 renal 92.3% | A498 renal 118% | CCRF-CEM leukemia 112% | MOLT-4 leukemia 101%

Cc1nn(CCO)c(C)c1N=[N+]([O-])c1c(C)nn(CCO)c1C
inactive: SK-MEL-2 melanoma 58.1% | EKVX NSCLC 23.4% | SN12C renal 60% | A498 renal 105%
active: UO-31 renal -93.6% | TK-10 renal -46.9% | ACHN renal -42.8% | CCRF-CEM leukemia 1.91%

Clc1ccc(Cc2nc3ccccc3s2)cc1
inactive: SK-MEL-2 melanoma 110% | EKVX NSCLC 86.5% | SN12C renal 86.1% | UO-31 renal 61.2% | TK-10 renal 119% | CAKI-1 renal 96.3% | A498 renal 117% | CCRF-CEM leukemia 93.1% | MOLT-4 leukemia 92.6%

CC(CSc1n[nH]c(=S)s1)c1ccccc1 (configuration not stated)
inactive: SK-MEL-2 melanoma 130% | EKVX NSCLC 107% | SN12C renal 101% | UO-31 renal 77.4% | TK-10 renal 116% | ACHN renal 116% | CAKI-1 renal 98.5% | A498 renal 108% | MOLT-4 leukemia 91.2%

CC(C)(C)c1ccc(CCO)cc1
inactive: SK-MEL-2 melanoma 92.3% | EKVX NSCLC 89.6% | SN12C renal 91.8% | UO-31 renal 78.8% | TK-10 renal 93.7% | ACHN renal 107% | A498 renal 118% | CCRF-CEM leukemia 87.2% | MOLT-4 leukemia 99.1%

c1ccc(-c2cc3cc4ccccc4cn3c2)cc1
inactive: SK-MEL-2 melanoma 90.1% | EKVX NSCLC 85.3% | SN12C renal 87.6% | UO-31 renal 60.9% | TK-10 renal 101% | ACHN renal 89.6% | CAKI-1 renal 84.7% | A498 renal 96.3% | CCRF-CEM leukemia 90.2% | MOLT-4 leukemia 83.2%

COC(=O)c1nc(=S)[nH]c(C(=O)OC)c1C(=O)c1ccc(Cl)c(Cl)c1
inactive: SK-MEL-2 melanoma 107% | EKVX NSCLC 100% | SN12C renal 102% | UO-31 renal 87% | TK-10 renal 106% | ACHN renal 114% | CAKI-1 renal 94.6% | A498 renal 130% | MOLT-4 leukemia 130%

Cc1nc([N+](=O)[O-])c(Sc2nncc(-c3ccccc3)n2)n1C
inactive: SK-MEL-2 melanoma 95.4% | EKVX NSCLC 79.7% | SN12C renal 86.8% | UO-31 renal 60.3% | TK-10 renal 74.4% | A498 renal 107% | CCRF-CEM leukemia 45.1% | MOLT-4 leukemia 65.7%
active: CAKI-1 renal -3.06%

Nc1nc(-c2ccccc2)nc(N)c1N=O
inactive: SK-MEL-2 melanoma 88% | EKVX NSCLC 89.1% | SN12C renal 74% | UO-31 renal 45.8% | TK-10 renal 51.6% | ACHN renal 58.9% | CAKI-1 renal 32.4% | A498 renal 112% | CCRF-CEM leukemia 34.8% | MOLT-4 leukemia 58.1%

CCCCCCCCCCCC[N+]1(CCCCCCCCCCCC)CCCC(C)C1 (configuration not stated)
active: SK-MEL-2 melanoma -96.5% | EKVX NSCLC -51.7% | SN12C renal -72.4% | UO-31 renal -100% | TK-10 renal -79.3% | ACHN renal -78.5% | A498 renal -88.4% | CCRF-CEM leukemia -56.7% | MOLT-4 leukemia -62.6%

Cn1c(-c2ccccc2)c(/C=C/C2=[N+](C)c3ccccc3C2(C)C)c2ccccc21
inactive: EKVX NSCLC 20% | UO-31 renal 74% | CAKI-1 renal 35.6%
active: SK-MEL-2 melanoma 6.41% | SN12C renal 7.02% | TK-10 renal 3.06% | A498 renal 3.03% | CCRF-CEM leukemia 8% | MOLT-4 leukemia -10.6%

O=[N+]([O-])c1ccc([I+]c2ccccc2)cc1
active: SK-MEL-2 melanoma -17.9% | EKVX NSCLC -62.4% | SN12C renal -56.2% | TK-10 renal 3.24%
inactive: UO-31 renal 46.9% | ACHN renal 64.2% | CAKI-1 renal 23.1% | A498 renal 39.6% | MOLT-4 leukemia 22.9%

O=C(Nc1ccc(Cl)c(Cl)c1)Nc1ccccc1O
inactive: SK-MEL-2 melanoma 77% | EKVX NSCLC 80.4% | SN12C renal 76.4% | UO-31 renal 55.8% | TK-10 renal 116% | ACHN renal 76.5% | A498 renal 106% | CCRF-CEM leukemia 37.1% | MOLT-4 leukemia 61.1%

Cc1nc(Sc2nc3ccc([N+](=O)[O-])cc3s2)sc1C
inactive: SK-MEL-2 melanoma 15.4% | EKVX NSCLC 88.5% | UO-31 renal 23.5% | TK-10 renal 19.3% | CAKI-1 renal 28.5% | A498 renal 46.5%
active: SN12C renal -29.4% | CCRF-CEM leukemia -13.5% | MOLT-4 leukemia -7.45%

Oc1ccc(Cl)cc1C(c1cc(Cl)ccc1O)C(Cl)(Cl)Cl
active: SN12C renal -4.47% | MOLT-4 leukemia 2.12%
inactive: SK-MEL-2 melanoma 49.2% | EKVX NSCLC 13.7% | UO-31 renal 40.8% | TK-10 renal 77.5% | CAKI-1 renal 36.8% | A498 renal 23.4% | CCRF-CEM leukemia 19.1%

COc1cccc2c1C(=O)c1c(O)c3c(c(O)c1C2=O)C[C@@](O)(C(=O)CO)C[C@@H]3OC1CC(OC(C)=O)C(OC(C)=O)C(C)O1 (some centres not stated)
active: SK-MEL-2 melanoma -0.534% | SN12C renal -6.25% | UO-31 renal -38.2% | TK-10 renal -36.3% | ACHN renal -92.2% | CAKI-1 renal -40.5% | A498 renal -19.1% | CCRF-CEM leukemia -48.6% | MOLT-4 leukemia -53.2%
inactive: EKVX NSCLC 30.5%

CCC(C)C(N)C(=O)NC(CC(N)=O)C(=O)NC(CC(C)C)C(=O)NC(CCCCN)C(=O)NC(C)C(=O)NC(CC(C)C)C(=O)NC(C)C(=O)NC(C)C(=O)NC(CC(C)C)C(=O)NC(C)C(=O)NC(CCCCN)C(=O)NC(CCCCN)C(=O)NC(C(=O)NC(CC(C)C)C(N)=O)C(C)CC (configuration not stated)
inactive: SK-MEL-2 melanoma 115% | EKVX NSCLC 91.2% | SN12C renal 89.5% | UO-31 renal 97.4% | TK-10 renal 106% | ACHN renal 87.3% | CAKI-1 renal 85.3% | CCRF-CEM leukemia 83.8% | MOLT-4 leukemia 94%

CCN1CCCC(Nc2cc(C)nc(/N=C(/N)Nc3ccc(Cl)c(Cl)c3)n2)C1 (configuration not stated)
inactive: EKVX NSCLC 31.4%
active: SK-MEL-2 melanoma -72.7% | SN12C renal 1.64% | UO-31 renal -81.4% | TK-10 renal -88.6% | CAKI-1 renal -40.6% | A498 renal -49.1% | CCRF-CEM leukemia -16.4% | MOLT-4 leukemia -35.4%

COC(=O)c1cc([N+](=O)[O-])cc([N+](=O)[O-])c1Cl
inactive: SK-MEL-2 melanoma 87.4% | EKVX NSCLC 98.1% | SN12C renal 99.8% | UO-31 renal 79.1% | ACHN renal 15.6% | CCRF-CEM leukemia 29.8% | MOLT-4 leukemia 26.6%
active: TK-10 renal -41.3%

CCC(C)C1NC(=O)C(NC(=O)c2c3nc4c(C(=O)NC5C(=O)NC(C(C)CC)C(=O)N6CCCC6C(=O)N(C)CC(=O)N(C)C(C(C)C)C(=O)OC5C)ccc(C)c4oc-3c(C)c(=O)c2N)C(C)OC(=O)C(C(C)C)N(C)C(=O)CN(C)C(=O)C2CCCN2C1=O (configuration not stated) (I: TIP[Sar][NMeV] / II: TIP[Sar][NMeV]; ester I:1-I:C, II:1-II:C; linker I:N-II:N via Actinocin(1to9); configuration not given here)
inactive: SN12C renal 15.4%
active: SK-MEL-2 melanoma -43.2% | EKVX NSCLC 8.25% | UO-31 renal -15.6% | TK-10 renal 3.49% | ACHN renal -4.88% | CAKI-1 renal -13.1% | CCRF-CEM leukemia -5.99% | MOLT-4 leukemia -0.501%

CCC1CCCCN1C(=S)N/N=C(\C)c1ccccn1 (configuration not stated)
inactive: EKVX NSCLC 10.9% | TK-10 renal 19.7% | CAKI-1 renal 10.4% | MOLT-4 leukemia 13.3%
active: SK-MEL-2 melanoma -11.9% | SN12C renal 7.07% | UO-31 renal -17.6% | ACHN renal 7% | A498 renal -21.9%

Nc1cc(-c2ccccc2)ccc1O
inactive: SK-MEL-2 melanoma 120% | EKVX NSCLC 96.4% | SN12C renal 104% | UO-31 renal 93.4% | TK-10 renal 127% | ACHN renal 104% | A498 renal 93% | CCRF-CEM leukemia 37.2% | MOLT-4 leukemia 25.1%

Cc1ccc(/C=C2\CNC/C(=C\c3ccc(C)cc3)C2=O)cc1
inactive: SK-MEL-2 melanoma 61% | TK-10 renal 16.9%
active: EKVX NSCLC -67.4% | SN12C renal -61.3% | UO-31 renal -81.2% | ACHN renal -82.5% | CAKI-1 renal -44.1% | CCRF-CEM leukemia -3.56% | MOLT-4 leukemia -11.4%

— PubChem BioAssay (NCI)
